Results: PubChem BioAssay (NCI)
This is part of a sample that, as a whole, favours compounds with a hit. Of some 83,000 tested, about 20% had one in any assay.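 Plates (96-well) were seeded with cells, treated with compound at one concentration, and incubated for 48 hours before percent growth was determined.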 Values without a mark were called inactive. Activity calls are given as the source filed them. Rule for the calls: active = growth percent below 10; inactive = the rest.

Legend:
Assay in all cases: NCI-60 one-dose screen, 48 h (100 = growth as untreated, 0 = no growth, -100 = all killed)
[1] = system: HOP-92 NSCLC; details: 10 µM unless noted
[2] = system: A549/ATCC NSCLC; details: 10 µM unless noted
[3] = system: COLO 205 colon; details: 10 µM
[4] = system: M14 melanoma; details: 10 µM unless noted
[5] = system: SK-MEL-2 melanoma; details: 10 µM unless noted
[6] = system: EKVX NSCLC; details: 10 µM unless noted
[7] = system: TK-10 renal; details: 10 µM unless noted
[8] = system: ACHN renal; details: 10 µM unless noted
[9] = system: CCRF-CEM leukemia; details: 10 µM unless noted
[10] = system: SR leukemia; details: 10 µM
[11] = system: OVCAR-5 ovarian; details: 10 µM unless noted
[12] = system: OVCAR-4 ovarian; details: 10 µM unless noted
[13] = system: SK-OV-3 ovarian; details: 10 µM unless noted
[14] = system: IGROV1 ovarian; details: 10 µM
[15] = system: HS 578T breast; details: 10 µM unless noted
[16] = system: NCI/ADR-RES ovarian; details: 10 µM unless noted
[17] = system: NCI-H522 lung; details: 10 µM unless noted
[18] = system: RPMI-8226 leukemia; details: 10 µM unless noted
[19] = system: HCT-116 colon; details: 10 µM unless noted

NC(Cc1ccc(O)cc1)C(=O)N/N=C/c1ccc(N(CCCl)CCCl)cc1 (stereo not drawn) showed a growth [1] of 82.1%, a growth [2] of 52.3% and a growth [3] of 112%. For the same molecule, the growth [4] was 93.6%, the growth [5] was 72.8% and the growth [6] was 92.7%. The growth [7] was 115%, the growth [8] was 75.1% and the growth [9] was 27.9%. It also gave a growth [10] of 18%, a growth [11] of 115% and a growth [12] of 90.6%. It also gave a growth [13] of 90%, a growth [14] of 63.4% and a growth [15] of 91.9%. For the same molecule, the growth [16] was 78.4%.
In the case of CC(N)Cc1ccc(O)cc1 (stereo not drawn), the growth [17] is reported as 105%, the growth [2] is reported as 103% and the growth [3] is reported as 128%. It also gave a growth [4] of 99.9%, a growth [5] of 94.8% and a growth [6] of 107%. It also gave a growth [7] of 98.3%, a growth [8] of 108% and a growth [9] of 93.9%. It also gave a growth [10] of 55.4%, a growth [18] of 98.3% and a growth [11] of 104%. It also gave a growth [13] of 105%, a growth [14] of 111% and a growth [15] of 103%. The growth [16] was 103% and the growth [19] was 100%.
COc1ccc(C2=NN(c3ccccc3)C(c3sc(N(CCCl)CCCl)nc3Cl)C2)cc1 (stereo not drawn) was tested, and the growth [17] was 71%, the growth [2] was 85.6% and the growth [3] was 92.1%. For the same molecule, the growth [4] was 93.6%, the growth [5] was 91.3% and the growth [6] was 86%. It also gave a growth [7] of 117%, a growth [8] of 82.6% and a growth [9] of 86.1%. It also gave a growth [10] of 86.1%, a growth [11] of 90.1% and a growth [12] of 91.9%. It also gave a growth [13] of 75.9%, a growth [14] of 121% and a growth [15] of 80.9%. It also gave a growth [16] of 95.7% and a growth [19] of 67%.
O=C1NC2(CCNCC2)Nc2ccccc21 showed a growth [1] of 107%, a growth [17] of 97.5% and a growth [4] of 100%. It also gave a growth [6] of 109%, a growth [7] of 98.3% and a growth [9] of 94.9%. For the same molecule, the growth [10] was 86.9%, the growth [11] was 115% and the growth [12] was 116%. For the same molecule, the growth [13] was 103%, the growth [14] was 113% and the growth [15] was 102%. The growth [16] was 109% and the growth [19] was 100%.
For O=C(/C=C/c1ccccc1)N[C@@H](CO)Cc1cnc[nH]1, the growth [1] was 100%, the growth [5] was 102% and the growth [7] was 93.5%. The growth [8] was 96.4%, the growth [18] was 98% and the growth [12] was 96.8%. The growth [13] was 113%, the growth [14] was 92.9% and the growth [15] was 116%. For the same molecule, the growth [16] was 98% and the growth [19] was 109%.
With CC(=O)N1N=C(c2ccccc2)CC1c1sc(N(CCCl)CCCl)nc1Cl (stereo not drawn) the growth [17] was 72.2%, the growth [2] was 86.3% and the growth [3] was 99.5%. The growth [4] was 101%, the growth [5] was 87.1% and the growth [6] was 90.9%. The growth [7] was 108%, the growth [8] was 99.2% and the growth [9] was 93.5%. For the same molecule, the growth [10] was 86.4%, the growth [11] was 98.4% and the growth [12] was 101%. For the same molecule, the growth [13] was 89.4%, the growth [14] was 101% and the growth [15] was 88%. It also gave a growth [16] of 99% and a growth [19] of 92.5%.
O=C(CCCN1CCC2(CC1)C(=O)NCN2c1ccc(F)cc1)c1ccc(F)cc1 gave a growth [1] of 102%, a growth [17] of 87.5% and a growth [3] of 124%. It also gave a growth [4] of 97.3%, a growth [5] of 84.9% and a growth [6] of 135%. It also gave a growth [7] of 102%, a growth [8] of 108% and a growth [9] of 96.9%. For the same molecule, the growth [18] was 101%, the growth [11] was 91.3% and the growth [12] was 108%. It also gave a growth [13] of 98.4%, a growth [14] of 71.9% and a growth [15] of 133%. For the same molecule, the growth [16] was 97.9% and the growth [19] was 88.6%.
CCC1CN1P(=O)(OCCOC)N1CC1CC (stereo not drawn) showed a growth [1] of 98.4%, a growth [3] of 119% and a growth [4] of 109%. The growth [5] was 126%, the growth [7] was 123% and the growth [8] was 103%. For the same molecule, the growth [18] was 105%, the growth [12] was 109% and the growth [13] was 118%. It also gave a growth [15] of 114%, a growth [16] of 115% and a growth [19] of 104%.
O=C1NC(=O)C(=Cc2cn(Cc3ccccc3)c3ccccc23)C(=O)N1 was tested, and the growth [1] was 79.3%, the growth [17] was 102% and the growth [3] was 18.3%. For the same molecule, the growth [4] was 99.5%, the growth [5] was 105% and the growth [6] was 63.7%. It also gave a growth [7] of 28.8%, a growth [9] of 98.1% and a growth [10] of 71.4%. The growth [18] was 75.7%, the growth [11] was 18.4% and the growth [12] was 68.3%. For the same molecule, the growth [13] was 53.2%, the growth [14] was -26.7% (active) and the growth [15] was 78%. For the same molecule, the growth [16] was 106% and the growth [19] was 86.1%.
Oc1ccc2c3c1O[C@H]1c4[nH]c5ccccc5c4C[C@@]4(O)C(C2)N(CC2CC2)CC[C@]314 gave a growth [1] of 82.9%, a growth [2] of 90% and a growth [3] of 96.9%. For the same molecule, the growth [4] was 98.6%, the growth [5] was 90.1% and the growth [7] was 95%. The growth [9] was 89.7%, the growth [10] was 79.6% and the growth [18] was 93.1%. For the same molecule, the growth [11] was 106%, the growth [12] was 96.5% and the growth [13] was 103%. For the same molecule, the growth [15] was 92.1%, the growth [16] was 92.1% and the growth [19] was 89.8%.
